From PubChem BioAssay
PAFAH1B3 FP inh – inhibitors of human PAFAH1B3. Q15102. recombinant PAFAH1B3, FP-rhodamine probe, fluorescence polarization. inhibition, % at 3.39 µM. 340,000 compounds, 0.28% hits;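 active means inhibition above the screen-wide average of all tested compounds plus 3 SD, cut at about 25% in these data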
PKA-R2B act – activates the human PKA-R2B holoenzyme complex. PKA-R2B holoenzyme dissociation, Cy5-IP20 fluorescence polarization; R2B truncated from residue 108, S112A mutant; 0% DMSO only, 100% 113 µM cGMP. activation, % at 11.4 µM. 340,000 compounds, 0.079% hits. AID 504700;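 active means activation above a cutoff set at the mean over all compounds plus 3 SD, cut at about 18% in these data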;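 further: higher means more holoenzyme dissociation and a rise in polarization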
PKA-R1A activ – activates the PKA-R1A holoenzyme complex. P00514+P68181. PKA-R1A dissociation, Cy5-IP20 fluorescence polarization; scaled: DMSO 0%, 113 µM cGMP 100%. activation, % at 11.4 µM. 340,000 compounds, 0.083% hits. AID 504707;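 active means percent activation above the mean of all tested compounds plus 3 SD, cut at about 19% in these data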;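 further: higher means more PKAc released from R1A so a rise in polarization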
PAFAH2 inh – PAFAH2 (human) inhibition | recombinant PAFAH2, FP-rhodamine activity probe, fluorescence polarization | inhibition, % at 3.39 µM | 340,000 compounds, 0.99% hits;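 active means inhibition above the mean over all tested compounds plus 3 SD, cut at about 30% in these data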;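 further: inhibitors block probe labeling of enzyme so polarization drops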
pPAFAH inh – pPAFAH (human) enzyme inhibition. Q13093. recombinant pPAFAH, FP-rhodamine probe fluorescence polarization. inhibition, % at 3.39 µM. 330,000 compounds, 1.5% hits;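 active means inhibition above the mean inhibition across the screen plus 3 SD, cut at about 25% in these data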;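 further: inhibitors block binding of the rhodamine activity-based probe so polarization drops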
PAFAH1B2 inh – inhibitors of human PAFAH1B2; P68402; recombinant PAFAH1B2, FP-rhodamine activity probe, fluorescence polarization; inhibition, % at 3.39 µM; 340,000 compounds, 1.2% hits;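 active means inhibition above the mean of all tested compounds plus 3 SD, cut at about 24% in these data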
R2B FP artifact – counter-screen for PKA-R2B activators: fluorescence polarization artifacts | FP artifact counterscreen | activation, % at 11.4 µM | 270 compounds, 6% hits | shares compounds with PKA-R2B act | AID 504796; in the data active means activation above about 20%;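 further: Cy5 labelled IP20 peptide probe with compound but no PKA protein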
PKA-R2B act conf – confirmation of human PKA-R2B complex activators; shares compounds with PKA-R2B act; fluorescence polarization, activation; activation, % at 11.4 µM; 270 compounds, 9% hits; in the data active means activation above about 19%
Target sequence (P31323 whole entry, looked up): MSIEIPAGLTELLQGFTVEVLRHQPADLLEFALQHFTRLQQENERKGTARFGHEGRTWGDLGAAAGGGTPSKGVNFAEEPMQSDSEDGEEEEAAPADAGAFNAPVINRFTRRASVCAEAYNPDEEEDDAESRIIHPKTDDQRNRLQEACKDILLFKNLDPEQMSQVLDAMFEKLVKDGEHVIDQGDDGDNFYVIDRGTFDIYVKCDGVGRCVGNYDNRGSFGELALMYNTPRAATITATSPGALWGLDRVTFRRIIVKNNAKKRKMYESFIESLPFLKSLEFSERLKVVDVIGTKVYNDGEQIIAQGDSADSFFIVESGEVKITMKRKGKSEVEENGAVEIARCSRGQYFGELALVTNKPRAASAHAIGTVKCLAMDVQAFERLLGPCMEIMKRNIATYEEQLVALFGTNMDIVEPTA
Numbers stand for hits; - = inactive; . = no result given. An excerpt weighted towards active compounds, which were near 2.6% of everything screened.

SMILES	PAFAH1B3 FP inh	PKA-R2B act	PKA-R1A activ	PAFAH2 inh	pPAFAH inh	PAFAH1B2 inh	R2B FP artifact	PKA-R2B act conf
CCOc1c(CNCCNC(=O)c2nonc2N)cccc1OC	-	19.0	-	-	-	-	-	-
COC(=O)CN1C(=S)N(C)C(=O)C1CC(=O)Nc1ccccc1 (configuration not stated)	-	20.9	-	-	-	-	-	-
NC(=O)CCC(NS(=O)(=O)c1ccc(Cl)cc1)C(=O)NCC1CCCCC1 (configuration not stated)	-	-	-	-	-	-	.	.
C=CCNC(=O)c1ccc(-c2nc3ccccc3nc2-c2ccccc2)cc1	-	22.0	-	-	-	-	-	-
COc1ccc(CC(=O)OCC(=O)NC2CCCCC2)cc1OC	-	18.4	-	-	-	-	-	-
Cc1cc(C)c(S(=O)(=O)NCC(=O)O)cc1C	-	20.3	-	-	-	-	-	-
O=C(CCS(=O)(=O)c1ccccc1)N1CCN(c2ccc(F)cc2)CC1	-	-	-	-	-	-	.	.
O=C(OCc1ccccc1Cl)c1cccnc1Cl	-	-	-	-	-	-	.	.
CC1CN(S(=O)(=O)c2cccc(C(F)(F)F)c2)C(C)N1C(=O)N1CCOCC1 (configuration not stated)	-	-	-	-	-	-	.	.
C[C@H](CO)N1C[C@H](C)[C@@H](CN(C)CC2CCCCC2)Oc2c(NC(=O)Cc3ccccc3)cccc2C1=O	-	-	-	-	-	-	.	.
O=C(CN1CCN(S(=O)(=O)c2ccc(Cl)cc2)CC1)N1CCCC1	-	-	-	-	.	-	.	.
c1ccc(-c2nnc(OCCN3CCOCC3)c3ccccc23)cc1	-	18.4	-	-	-	-	-	-
CCOC(=O)N1CCN(S(=O)(=O)c2ccc(Cl)cc2)CC1	-	-	-	-	-	-	.	.
CSc1nc(N)nc2c1ncn2C1OC(CO)CC1O (configuration not stated)	-	-	-	-	.	-	.	.
COc1ccc(OC)c(C(=O)NC(CC(N)=O)c2ccc(N3CCN(c4ccccn4)CC3)c([N+](=O)[O-])c2)c1 (configuration not stated)	-	20.9	-	-	-	-	-	-
O=C(NC1CCCCC1)c1c(O)nc2sccn2c1=O	-	19.7	-	-	-	-	-	-
CN(C)CCCN1c2ccccc2Sc2ccc(Cl)cc21	-	-	-	-	-	-	.	.
CC(C)COC(=O)Cc1c(O)c2ccccc2[nH]c1=O	-	21.2	-	-	-	-	-	-
CCN1C=C(C(=O)c2ccccc2)C(=O)CC1	-	20.3	-	-	.	-	-	-
CC(=O)N1CCCC(C(=O)c2ccc3c4c(cccc24)CC3)C1 (configuration not stated)	-	25.1	-	-	-	-	-	-
COCCN1C=C2C(=O)C(C)(OC(=O)CCC(=O)OC)C(=O)C=C2C=C1C1CC1 (configuration not stated)	-	20.3	-	-	-	-	-	-
Cc1ccc(Cn2c(CN3CC(C)OC(C)C3)nc3c2c(=O)n(C)c(=O)n3C)cc1 (configuration not stated)	-	19.0	-	-	-	-	-	-
COc1ccc(C(=O)NC2(C(F)(F)F)N=C3SCCN3C2=O)cc1 (configuration not stated)	-	19.5	-	-	-	-	-	-
COc1ccc(N2CCN(C(CNC(=O)C3CCCCC3)c3ccco3)CC2)cc1 (configuration not stated)	-	-	-	-	-	-	.	.
CC(C)CCOc1ccc(C(=O)O)cc1	-	-	-	-	-	-	.	.
Cc1cc(C)n(CCNS(=O)(=O)c2ccccc2)n1	-	-	-	-	-	-	.	.
COc1ccc(NC(=O)CCNC(=O)Cn2cnc3ccccc3c2=O)cc1OC	-	21.1	-	-	-	-	-	-
